How the values were obtained:
Test in all cases: log2 ratio of Biotin-Ahx-Ub-VS probe labelling (fragment/DMSO); higher = less target engagement (more negative = stronger competition), active = hit call of the paper (q ≤ 0.05, log2 ratio ≤ -1)
Settings in all cases: compound concentration: 200 uM; treatment time: 3 h
[1] = biological target: T1, OTUD6B (UniProt Q8N6M0)
T1 sequence (whole entry): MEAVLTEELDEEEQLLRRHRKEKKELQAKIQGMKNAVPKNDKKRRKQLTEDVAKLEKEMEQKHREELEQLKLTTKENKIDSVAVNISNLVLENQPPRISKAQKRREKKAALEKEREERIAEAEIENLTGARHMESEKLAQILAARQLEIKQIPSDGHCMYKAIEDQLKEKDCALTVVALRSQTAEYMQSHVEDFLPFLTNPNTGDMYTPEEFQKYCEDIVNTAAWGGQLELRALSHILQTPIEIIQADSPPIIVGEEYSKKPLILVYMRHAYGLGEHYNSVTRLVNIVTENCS
Summary of the method: (§1)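 The table lists average log2 ratios of fragment over vehicle, from an unpaired t-test on global-median-normalised Spectronaut label-free quantities. Proteins with ≥2 unique peptides were used. Samples were HEK293T lysate (495 µg) treated in triplicate with fragment at 200 µM or vehicle for 3 h, then with Biotin-Ahx-Ub-VS (0.5 µM final) for 1 h, with labelled DUBs NeutrAvidin-enriched and run by diaPASEF LC-MS/MS.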

[2] = biological target: T2, OTUD7B (UniProt Q6GQQ9)
T2 sequence (whole entry): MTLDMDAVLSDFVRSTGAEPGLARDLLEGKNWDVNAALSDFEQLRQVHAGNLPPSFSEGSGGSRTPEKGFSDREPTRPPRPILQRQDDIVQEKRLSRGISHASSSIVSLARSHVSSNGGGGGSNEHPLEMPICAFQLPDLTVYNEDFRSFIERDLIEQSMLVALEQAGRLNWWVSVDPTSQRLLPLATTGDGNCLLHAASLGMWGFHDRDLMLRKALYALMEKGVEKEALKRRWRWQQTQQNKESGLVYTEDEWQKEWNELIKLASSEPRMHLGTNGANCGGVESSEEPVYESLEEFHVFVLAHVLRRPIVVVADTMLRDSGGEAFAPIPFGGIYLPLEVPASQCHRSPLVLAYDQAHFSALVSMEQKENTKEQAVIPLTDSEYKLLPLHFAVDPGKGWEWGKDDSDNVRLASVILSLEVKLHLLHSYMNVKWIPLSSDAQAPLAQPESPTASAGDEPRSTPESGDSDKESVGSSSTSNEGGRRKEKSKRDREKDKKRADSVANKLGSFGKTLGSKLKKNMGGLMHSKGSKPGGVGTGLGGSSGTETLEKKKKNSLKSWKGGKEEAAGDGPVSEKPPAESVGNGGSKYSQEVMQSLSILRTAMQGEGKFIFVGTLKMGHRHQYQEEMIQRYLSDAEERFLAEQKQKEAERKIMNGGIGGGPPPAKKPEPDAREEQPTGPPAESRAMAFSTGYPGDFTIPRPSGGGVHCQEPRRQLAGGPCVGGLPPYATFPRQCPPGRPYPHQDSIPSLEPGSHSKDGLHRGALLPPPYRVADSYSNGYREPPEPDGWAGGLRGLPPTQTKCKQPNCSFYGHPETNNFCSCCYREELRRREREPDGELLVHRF
Summary of the method: as §1

[3] = biological target: PRPF8 (UniProt Q6P2Q9)
Summary of the method: as §1

[4] = biological target: T3, PSMD7 (UniProt P51665)
T3 sequence (whole entry): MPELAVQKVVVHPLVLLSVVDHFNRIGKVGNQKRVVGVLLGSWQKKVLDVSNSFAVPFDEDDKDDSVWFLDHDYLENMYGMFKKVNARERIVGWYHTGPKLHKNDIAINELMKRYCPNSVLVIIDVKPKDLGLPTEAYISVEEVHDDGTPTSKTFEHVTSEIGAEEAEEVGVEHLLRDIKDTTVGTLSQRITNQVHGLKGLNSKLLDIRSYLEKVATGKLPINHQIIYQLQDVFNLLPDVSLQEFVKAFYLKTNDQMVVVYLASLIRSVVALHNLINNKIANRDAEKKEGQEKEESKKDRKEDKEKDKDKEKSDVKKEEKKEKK
Summary of the method: as §1

[5] = biological target: UCHL1 (UniProt P09936)
Summary of the method: as §1

[6] = biological target: T4, UCHL3 (UniProt P15374)
T4 sequence (whole entry): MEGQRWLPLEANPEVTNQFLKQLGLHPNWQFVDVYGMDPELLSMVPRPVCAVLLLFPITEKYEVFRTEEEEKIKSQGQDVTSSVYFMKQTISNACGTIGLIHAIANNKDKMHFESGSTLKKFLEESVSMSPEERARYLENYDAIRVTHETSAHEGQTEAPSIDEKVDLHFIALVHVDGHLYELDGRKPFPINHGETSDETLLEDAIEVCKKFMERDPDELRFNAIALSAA
Summary of the method: as §1

[7] = biological target: T5, UCHL5 (UniProt Q9Y5K5)
T5 sequence (whole entry): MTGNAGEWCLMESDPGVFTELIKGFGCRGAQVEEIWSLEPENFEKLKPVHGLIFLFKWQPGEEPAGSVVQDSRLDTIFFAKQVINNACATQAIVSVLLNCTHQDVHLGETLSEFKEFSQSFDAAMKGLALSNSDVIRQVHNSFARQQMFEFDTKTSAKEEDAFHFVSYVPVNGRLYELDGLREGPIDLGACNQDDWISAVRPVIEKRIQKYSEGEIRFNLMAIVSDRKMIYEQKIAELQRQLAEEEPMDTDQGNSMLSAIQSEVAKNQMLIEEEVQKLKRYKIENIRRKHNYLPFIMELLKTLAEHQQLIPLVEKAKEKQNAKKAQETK
Summary of the method: as §1

[8] = biological target: USP10 (UniProt Q14694)
Summary of the method: as §1

[9] = biological target: T6, USP15 (UniProt Q9Y4E8)
T6 sequence (whole entry): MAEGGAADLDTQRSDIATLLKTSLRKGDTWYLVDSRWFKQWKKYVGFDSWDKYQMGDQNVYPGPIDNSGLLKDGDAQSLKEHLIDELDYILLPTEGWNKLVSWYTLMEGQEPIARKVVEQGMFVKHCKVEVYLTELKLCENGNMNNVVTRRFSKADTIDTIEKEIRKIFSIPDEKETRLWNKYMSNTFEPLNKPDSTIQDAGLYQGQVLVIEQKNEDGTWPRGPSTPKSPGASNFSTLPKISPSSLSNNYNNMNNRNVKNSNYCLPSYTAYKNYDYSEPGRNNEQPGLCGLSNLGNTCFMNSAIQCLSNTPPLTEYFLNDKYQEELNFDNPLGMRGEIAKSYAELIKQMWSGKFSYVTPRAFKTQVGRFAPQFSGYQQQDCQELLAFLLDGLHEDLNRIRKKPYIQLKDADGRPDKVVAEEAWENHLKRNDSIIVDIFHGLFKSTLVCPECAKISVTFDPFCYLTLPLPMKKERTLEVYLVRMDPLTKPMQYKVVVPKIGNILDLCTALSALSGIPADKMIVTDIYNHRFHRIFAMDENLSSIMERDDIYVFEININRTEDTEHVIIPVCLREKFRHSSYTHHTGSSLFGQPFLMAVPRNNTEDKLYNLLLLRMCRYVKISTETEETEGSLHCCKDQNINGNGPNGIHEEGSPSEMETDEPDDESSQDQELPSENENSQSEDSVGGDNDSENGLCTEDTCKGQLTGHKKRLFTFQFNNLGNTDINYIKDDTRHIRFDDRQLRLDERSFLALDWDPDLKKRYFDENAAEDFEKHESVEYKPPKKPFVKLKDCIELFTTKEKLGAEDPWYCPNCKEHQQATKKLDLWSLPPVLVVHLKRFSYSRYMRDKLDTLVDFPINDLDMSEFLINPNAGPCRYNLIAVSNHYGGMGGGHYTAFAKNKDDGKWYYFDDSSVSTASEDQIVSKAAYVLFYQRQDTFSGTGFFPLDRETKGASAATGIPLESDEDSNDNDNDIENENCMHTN
Summary of the method: as §1

[10] = biological target: USP16 (UniProt Q9Y5T5)
Summary of the method: as §1

Measured: log2 ratio of Biotin-Ahx-Ub-VS probe labelling

Sequence of UCHL1 (P09936 whole entry, looked up): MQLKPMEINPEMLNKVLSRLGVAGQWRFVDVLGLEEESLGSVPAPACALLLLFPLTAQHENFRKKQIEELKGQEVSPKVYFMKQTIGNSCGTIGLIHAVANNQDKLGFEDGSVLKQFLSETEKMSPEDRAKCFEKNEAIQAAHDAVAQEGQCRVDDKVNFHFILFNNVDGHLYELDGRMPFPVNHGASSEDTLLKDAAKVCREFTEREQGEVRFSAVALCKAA
Sequence of USP16 (Q9Y5T5 whole entry, looked up): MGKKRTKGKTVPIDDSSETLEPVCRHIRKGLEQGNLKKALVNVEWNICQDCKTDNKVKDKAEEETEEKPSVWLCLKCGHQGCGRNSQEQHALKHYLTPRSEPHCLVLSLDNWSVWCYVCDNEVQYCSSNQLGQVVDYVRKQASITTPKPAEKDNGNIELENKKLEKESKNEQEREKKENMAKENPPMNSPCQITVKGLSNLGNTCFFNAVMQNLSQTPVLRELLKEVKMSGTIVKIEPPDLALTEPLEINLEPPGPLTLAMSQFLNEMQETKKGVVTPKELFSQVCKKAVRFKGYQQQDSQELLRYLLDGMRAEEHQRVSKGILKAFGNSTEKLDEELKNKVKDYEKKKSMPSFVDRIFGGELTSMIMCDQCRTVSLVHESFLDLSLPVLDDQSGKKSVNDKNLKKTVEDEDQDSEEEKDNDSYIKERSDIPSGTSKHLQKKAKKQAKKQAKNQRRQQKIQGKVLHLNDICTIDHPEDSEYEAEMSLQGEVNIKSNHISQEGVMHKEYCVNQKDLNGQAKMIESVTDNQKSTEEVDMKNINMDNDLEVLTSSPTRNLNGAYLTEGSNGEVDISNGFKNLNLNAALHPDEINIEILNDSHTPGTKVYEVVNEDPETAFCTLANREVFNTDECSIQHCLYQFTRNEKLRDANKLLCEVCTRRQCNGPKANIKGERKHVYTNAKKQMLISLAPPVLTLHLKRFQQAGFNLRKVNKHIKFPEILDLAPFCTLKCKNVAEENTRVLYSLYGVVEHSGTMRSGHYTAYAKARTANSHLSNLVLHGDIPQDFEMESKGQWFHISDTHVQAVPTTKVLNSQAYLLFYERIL
Sequence of USP10 (Q14694 whole entry): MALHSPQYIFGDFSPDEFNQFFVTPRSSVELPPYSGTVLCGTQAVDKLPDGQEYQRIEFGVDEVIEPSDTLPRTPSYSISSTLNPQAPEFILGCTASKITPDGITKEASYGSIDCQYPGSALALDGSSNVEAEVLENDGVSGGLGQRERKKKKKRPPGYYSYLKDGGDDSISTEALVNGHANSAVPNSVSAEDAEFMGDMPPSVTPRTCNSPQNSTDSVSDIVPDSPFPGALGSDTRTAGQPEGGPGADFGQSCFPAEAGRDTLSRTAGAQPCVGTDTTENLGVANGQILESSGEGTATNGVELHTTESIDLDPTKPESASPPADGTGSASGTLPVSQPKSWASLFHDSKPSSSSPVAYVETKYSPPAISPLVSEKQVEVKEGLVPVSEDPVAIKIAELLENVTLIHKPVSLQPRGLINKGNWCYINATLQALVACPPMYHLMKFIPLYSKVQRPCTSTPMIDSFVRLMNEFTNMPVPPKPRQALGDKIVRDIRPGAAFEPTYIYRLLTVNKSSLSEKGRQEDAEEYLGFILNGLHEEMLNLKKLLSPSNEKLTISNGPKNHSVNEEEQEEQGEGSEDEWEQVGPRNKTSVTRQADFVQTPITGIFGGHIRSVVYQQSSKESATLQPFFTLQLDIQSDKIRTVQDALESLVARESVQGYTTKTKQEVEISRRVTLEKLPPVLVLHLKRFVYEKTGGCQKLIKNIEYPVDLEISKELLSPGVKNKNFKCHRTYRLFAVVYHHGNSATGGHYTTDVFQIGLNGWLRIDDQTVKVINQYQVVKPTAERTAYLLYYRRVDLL

Cl.O=C(CCl)N1CCCC(c2ncc[nH]2)C1 (stereo not given)
active: [5] -1.49
inactive: [1] -0.0792 | [2] -0.245 | [3] -0.138 | [4] -0.217 | [6] 0.271 | [7] -0.164 | [8] -0.028 | [9] -0.0525 | [10] -0.216
